Results from PubChem BioAssay AID504842 (National Center for Advancing Translational Sciences (NCATS), 2011).
Screen size: about 330,000 compounds; about 100 (0.03%) were called active. Another 1% or so got no clear call; they are omitted. Calls come from the whole dose curve; as a rule, active = well fitted inhibition curve with a large enough effect; inconclusive = small, poorly fitted or top-dose-only effect; inactive = flat fitted curve, though single readings scatter. The entries come from a sample that favours actives as a whole.

System: Chaperonin Mm-Cpn (Methanococcus maripaludis)
Assay: Inhibitors of TCP-1 ring complex (TRiC) of Methanococcus maripaludis (MmCpn): qHTS; note: nearly all actives have a fitted effect of over 80% in size
Details: purified Mm-Cpn ATPase, ADP Transcreener TR-FRET; series mostly up to 76.9 µM; activity, negative = inhibition: at the top concentration
Source text: The eukaryotic chaperonin TRiC (for TCP-1 ring complex) is an essential and conserved chaperone required for the folding and activation of 10-15% of the proteins encoded by the human genome. […] The TRiC complex consist of two stacked 7-9 membered rings, each containing a central cavity. Substrates are folded within the cavity in an ATP-dependent manner. TRiC is a complex of eight different, essential proteins. As each of the genes encoding the eight subunits is essential for cell viability and no protocol has been developed to over-express this enzyme to high levels. That is why several groups studying the TRiC chaperonin have turned to the archaeal homolog of TRiC, Methanococcus maripaludis (Mm-CPN), and have used this enzyme as a model system for the study of the type II chaperonin family. Small molecule inhibitors of the Mm-CPN enzyme would be extremely useful to study the mechanism of chaperonin activity. Importantly, TRiC and Mm-CPN both require ATP hydrolysis for function. Furthermore, the ATP binding sites are highly conserved among these type II chaperonins. This provides us with an easy, well tested and straightforward assay to identify inhibitors of chaperonin activity. The Mm-CPN assay was developed in 1536-well plate format using the HTRF Transcreener ADP assay kit (Cisbio, Bedford, MA). This assay applied the time resolved fluorescence resonance energy transfer (TR-FRET) principle. ATP in the presence of Mm-CPN is converted to ADP + Pi. An antibody labeled with Eu3+-Cryptate specific and bound to ADP labeled with […] (d2) competes with the unlabeled ADP generated by Mm-CPN. The resulting TR-FRET signal is inversely proportional to the concentration of ADP in the sample. In this assay a reduction in TR-FRET signal is observed with ATP turnover. NIH Chemical Genomics Center [NCGC] NIH Molecular Libraries Probe Centers Network [MLPCN] MLPCN Grant: DA030554-01A1 Assay Submitter (PI): Judith Frydman, Stanford University
Purified Mm-CPN was supplied by the laboratory of Dr. Judith Frydman. Protein samples were stored at -80C as single use aliquots. Protein was thawed in ambient temperature water bath and placed on ice once thawed. Buffer was prepared fresh day of screen. The buffer composition below was used to prepare the working solution of the Mm-CPN protein and ATP substrate. The buffer is comprised of 30 mM TRIS pH 7.4, 100mM KCl, 5mM MgCl2, and 1mM DTT. A final concentration of 25nM Mm-CPN and 10uM ATP per well were used in the screen. Instructions according to the manufacturer were followed for the ADP Transcreener kit. Used 1536 well Greiner white, medium binding (MB), solid bottom plates. Plates were read on the PerkinElmer EnVision plate reader using Excitation = 320 nm and Emission = […], 665 nm. Protocol- 1.Dispense 1.5ul per well of working [Mm-CPN] = 50nM (or 75 ng / well) 2.Spin plate at 1000 rpm for 30 seconds 3.23nl of compound transferred per well 4.Incubate at 37degC for 10 minutes 5.Dispense 1.5ul per well of working [ATP] = 20uM 6.Incubate at 37degC for 30 minutes 7.Dispense 3ul per well of Anti-ADP Cryptate / ADP-d2 mix (prepared as instructed by Cisbio) 8.Incubate at ambient for 30 minutes 9.Read using EnVision
% is set by controls: 0 for no effect and ±100 for the full control effect.

activity, negative = inhibition, inactive:
Cc1ccc(S(=O)(=O)N2CCCC2C(=O)OCc2nc3sc(C)c(C)c3c(=O)[nH]2)cc1 (centres undefined) 1.1%
OCCNc1nc2ccccc2n1-c1ncnc2sc3c(c12)CCC3 0.0901%
Nc1ccn(C2CC(O)C(CO)O2)c(=O)n1 (centres undefined) 1.62%
CN(C)CCN=c1cc(-c2ccccc2)oc2ccc(Cl)cc12 -2.28%
CCC1SC(CC)C(=O)N(CC(=O)NC2CCCCC2)C1=O (centres undefined) 0.875%
O=C(CCC(=O)c1ccccc1)NCc1cccc(C(F)(F)F)c1 -0.0071%
CC(C)c1ccc(N2CCN(C(=O)c3ccccc3NC(=O)/C=C(\C(=O)O)c3ccccc3)CC2)cc1 1.56%
COc1cc(C(c2c(NC(=O)c3ccco3)sc(C)c2C)N2CCOCC2)cc(OC)c1OC (centres undefined) -2.89%
Cc1ccc(NC2=C(Cl)C(=O)OC2OC(=O)c2ccccc2C)cc1 (centres undefined) -12.6%
COC(=O)c1ccc(Nc2ncnc3sccc23)cc1 -13.1%
CC(C)c1nc2oc3c(N4CCN(C)CC4)ncnc3c2c2c1CCC2 -8.03%
Cc1ccccc1N1CCN(CCCN2C(=O)C3CCCCN3C2=O)CC1 (centres undefined) -0.311%
CCN(CC)CCN1C(=O)C(=O)/C(=C(/O)c2cnn(-c3ccccc3)c2C)C1c1cccs1 (centres undefined) -1.3%
COc1ccccc1Oc1ccc(N2CC(C(=O)OCC(=O)c3ccc(F)cc3)CC2=O)cc1 (centres undefined) -1.04%
O=S(=O)(NC1CCN(S(=O)(=O)c2ccc3c(c2)OCCO3)CC1)c1c(F)cccc1F 0.533%
O=C(CN1CCN(C(=O)c2ccco2)CC1)Nc1ccc(Cl)c(C(F)(F)F)c1 -2.16%
Cc1nc(COc2cccc(Cl)c2)sc1C(=O)/C=C/N(C)C -24.3%
Cn1c(=O)c2c(n(Cc3ccccc3)c1=O)NC(=O)C2CC(=O)N1CCc2ccccc2C1 (centres undefined) -0.155%
COc1ccc([C@H]2CC(=O)C=C(/C=C/c3ccc(Cl)cc3)C2)cc1 -0.334%
COc1cc(C2C(C(=O)c3sc(C)nc3C)=C(O)C(=O)N2CCN(C)C)cc(OC)c1OC (centres undefined) -0.311%
CC(C)N(C(=O)Cn1cc(SCC(=O)N2CCCC2)c2ccccc21)C(C)C 0.718%
Cc1ccc2nc(-c3ccccn3)cc(C(=O)Nc3ccc4c(c3)OCO4)c2c1 -7.87%
CC(C#N)(NC(=O)CN1CCN(S(=O)(=O)c2cc(C(F)(F)F)ccc2Cl)CC1)C1CC1 (centres undefined) 3.45%
COc1ccc(-c2[nH]ncc2CN(Cc2nccn2C)C(C)C)cc1F -2.61%
Cc1cccc(C(=O)O)c1[N+](=O)[O-] 0.41%
CN(CC(=O)NCCc1ccc(F)cc1)CC(=O)Nc1ccc(F)c(F)c1F 1.1%
O=C(O)C1CCN(C(=O)c2cc(F)cc3c2OCOC3)CC1 2.42%
CCOC(=O)c1cc(-c2ccc(Cl)s2)nc2c1c(C)nn2C -7.1%
O=C(CCc1ccccc1)Nc1ccnn1C1CCN(Cc2ccc(OCCO)cc2)CC1 1.27%
CC(C)(C)NC(=O)CN(C(=O)c1ccc(Cl)nc1)c1cccc2ccccc12 -0.978%
COc1ccccc1NC(=O)c1cc(N2C(=O)C3C4CCC(C4)C3C2=O)ccc1Cl (centres undefined) 1.31%
CCN1C(=S)N[C@@H](c2cccc(C(F)(F)F)c2)C(C(=O)OC)=C1C 3.56%
COc1cccc(N2CC(C(=O)NCc3n[nH]c(=O)c4ccccc34)CC2=O)c1 (centres undefined) 2.26%
CC1CCN(c2ccc(C(=O)NCc3ccc4c(c3)OCO4)cc2[N+](=O)[O-])CC1 0.158%
COC(=O)c1ccc(/C=C/c2c(-c3ccc(OC)cc3)sc3ccccc23)cc1 1.68%
NC(=O)N1CCCC1C(=O)Nc1ccc(Cl)c(Cl)c1 (centres undefined) -1%
C=CCC(NCCCO)c1cccc(OC)c1OC (centres undefined) -2.38%
Cc1cc(S(=O)(=O)NCC(C)C)ccc1OCC(=O)NC1CC1 -0.397%
CC1(C)C/C(=C(/C#N)C(N)=O)CCO1 -0.376%
O=C(NCc1ccccc1CN1CCCC1)C1CCN(S(=O)(=O)c2ccc(Cl)cc2)CC1 -0.604%
C=C(C)c1cccc(C(C)(C)NC(=O)NC2CCCC2)c1 3.61%
CCOc1ccccc1NC(=S)NC(=O)CCc1ccccc1 0.822%
Cc1ccc(-n2c(C)cc(/C=C(\C#N)C(=O)NCC3CCCO3)c2C)cc1 (centres undefined) -2.2%
CCOc1ccc(NC(=O)CCCCCN2C(=O)[C@@H]3Cc4ccccc4CN3C2=O)cc1 1.25%
C=CS(=O)c1sc(Cl)c(N2CCOCC2)c1[N+](=O)[O-] (centres undefined) -1.91%
Cc1ccc(C)c(CSc2nc(-c3ccco3)nc3c2c(=O)n(C)c(=O)n3C)c1 2.6%
O=C(CSc1nnc(-c2ccncc2)o1)Nc1cccc(Cl)c1 2.25%
O.O.O.O=S(=O)([O-])OC[C@H]1O[C@@H](O[C@]2(COS(=O)(=O)[O-])O[C@H](OS(=O)(=O)[O-])[C@@H](OS(=O)(=O)[O-])[C@@H]2OS(=O)(=O)[O-])[C@H](OS(=O)(=O)[O-])[C@@H](OS(=O)(=O)[O-])[C@@H]1OS(=O)(=O)[O-].[Al] 0.62%
CC(C)(C)c1ccc(S(=O)(=O)N2CCN(C(=O)c3ccc4c(c3)C(=O)N(Cc3ccncc3)C4=O)CC2)cc1 -0.64%
Cc1cccc(C)c1NC(=O)C(Cl)C(=O)c1ccccc1 (centres undefined) 0.831%
CC(c1ccccc1)n1c(NCCCn2ccnc2)nc2c1c(=O)[nH]c(=O)n2C (centres undefined) 0.8%
COc1ccc(F)cc1C(=O)COC(=O)c1n[nH]c(=O)c2ccccc12 -0.0952%
O=C(CCNS(=O)(=O)c1ccccc1)NCCCc1ccccc1 -1.66%
Cc1ccc(CNC(=O)c2ccccc2CCc2ccccc2)cc1 -0.428%
N#Cc1ccc(-c2nc3cc(C#N)c(C#N)cc3nc2-c2ccccc2)cc1C#N 0.293%
O=C(CCNC(=O)c1ccc([N+](=O)[O-])cc1)NC1CCCCC1 -2.91%
CCOC(=O)c1c(N)c(C#N)nn1-c1ccccc1C(=O)OC -12.9%
CC(=O)NS(=O)(=O)c1ccc(NC(=O)/C=C/c2ccccc2Cl)cc1 -0.316%
CC(C)CCN1CCN(Cc2ccc(C(F)(F)F)cc2)CC1CCO (centres undefined) 0.684%
O=C(Nc1cccnc1)c1noc2c1CCCCC2 -0.428%
NC(=O)C1CCN(c2nc(-c3cccc(F)c3)cs2)CC1 0.604%
Cn1c2c(c(=O)n(C)c1=O)C(c1cccc(F)c1)C(C#N)=C(N)O2 (centres undefined) -1.49%
Nc1ccc(Cl)c(S(=O)(=O)Nc2ccccc2Cl)c1 1.09%
CC(C)(C)c1cc2cccnc2n1Cc1cccc(F)c1 1.5%
